D1 ag: human D1 receptor agonism; P21728; HEK293 T-REx D1 cells, calcium flux, agonist mode; activation, % at 2 µM; actives 1% (n = 360,000); in the data active means activation above about 30%
Target sequence (P21728 whole entry, looked up): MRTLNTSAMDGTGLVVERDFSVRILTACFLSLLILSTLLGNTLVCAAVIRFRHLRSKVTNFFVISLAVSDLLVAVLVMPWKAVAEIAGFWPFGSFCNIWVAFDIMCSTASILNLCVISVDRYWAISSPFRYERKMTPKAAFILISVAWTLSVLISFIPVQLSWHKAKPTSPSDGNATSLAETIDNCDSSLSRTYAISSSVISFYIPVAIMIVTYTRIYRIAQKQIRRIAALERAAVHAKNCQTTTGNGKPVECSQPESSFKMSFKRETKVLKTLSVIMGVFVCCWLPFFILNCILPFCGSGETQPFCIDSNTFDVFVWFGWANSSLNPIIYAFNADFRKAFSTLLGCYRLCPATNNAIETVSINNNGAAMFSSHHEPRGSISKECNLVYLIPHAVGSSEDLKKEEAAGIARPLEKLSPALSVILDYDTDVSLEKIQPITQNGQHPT
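Inducible HEK293 T-REx D1 cells, force-coupled to calcium signalling, were plated at 4000 cells/well with tetracycline and held overnight at 30 C. After no-wash calcium dye loading, compound-evoked calcium rise over 180 s flagged agonists.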
D3 antag: blocks the human D3 dopamine receptor; max response, negative = inhibition, %; AID 652054; P35462; D3R cells, DiscoveRx beta-arrestin luminescence, antagonist mode; active compounds read low; actives 2.5% (n = 360,000); in the data active means max response below about -50%; inconclusive means no clear call, values can overlap the other calls
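Cells plated overnight at 1500 cells/well, then exposed to library compounds with dopamine controls for 90 minutes at 37 degrees C. DiscoveRx reagent added for 30–60 minutes at room temperature; luminescence read, quantitative HTS format.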
BCR signal inh: blocks chronic active B-cell receptor signaling | ABC-DLBCL IkBa-CBG/CBR reporter, luminescence ratio, 4 h | Potency, µM (top dose mostly 46.1 µM), actives largely listed as inhibitors | actives 0.05% (n = 340,000); active means well fitted inhibition curve with a large enough effect in the signal ratio, with a control signal flat, not every such curve was filed as active; inconclusive means small, poorly fitted or top-dose-only effect, or effect the other way, or a change in a side signal; the % refers to the signal ratio
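TMD8 human ABC-DLBCL cells with doxycycline-inducible IκBα–green luciferase fusion and unfused red luciferase, in 0.5% FBS medium; compounds up to 46 uM, 4 h at 37C. Green/red luminescence ratio, filter-overlap corrected, fitted to concentration-response curves.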
D1 antagonist: human D1 dopamine receptor antagonism; P21728; actives 3.2% (n = 360,000); HEK293 TREx D1 cells, calcium flux, dopamine EC80; active compounds read low; AID 504652; activity change, negative = inhibition, % at 10 µM; in the data active means activity change below about -30%
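Using tetracycline-induced force-coupled D1 Hek293 cells and a calcium dye, signals were followed for 180 s after compound, then for 180 s after EC80 dopamine, to detect inhibitors.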
D1 PAM: human D1 dopamine receptor positive modulation | P21728 | HEK293 TREx D1 cells, calcium flux, dopamine EC20 potentiation | potentiation, % at 10 µM | actives 0.036% (n = 360,000) | AID 504651; in the data active means potentiation above about 30%
DRD3 agonist: D3 dopamine receptor (human) agonism. P35462. D3R DiscoveRx beta-arrestin cells, luminescence, 90 min. max activation, %. actives 0.58% (n = 410,000); in the data active means max activation above about 30%
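Agonist-mode cell screen: cells plated at 1500/well and incubated overnight at 37 °C, then exposed to library compounds for 90 min at 37 °C. Detection reagent was added for 30–60 min at room temperature, and luminescence was read.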
Large screens that a line does not name were inactive; ! = not confirmed by another sample. A selection: hits, their analogues and other compounds. The true share with any hit is near 6%.

CN(Cc1ccco1)c1ncnc2ccc(-c3ccc4c(c3)OCCO4)cc12	BCR signal inh inconclusive (no result: D3 antag, DRD3 agonist)
CN(Cc1ccccc1Br)C(=O)CN1C(=O)NC2(CCCCCC2)C1=O	D1 antagonist -76
O=C(NC1CCN(Cc2ccc(F)cc2)CC1)c1ccccc1	D3 antag -72
COC(=O)c1cc(-c2cc(OC)ccc2OC)nc2c1c(=O)n(C)c(=O)n2Cc1ccccc1	D3 antag -79
Cc1nc(SCC(=O)Nc2ccc(Cl)cc2C(F)(F)F)[nH]c(=O)c1Cc1ccccc1	none (no result: D3 antag, BCR signal inh)
CC(=O)NCCc1nc2cc(NS(=O)(=O)c3ccc(Cl)cc3)ccc2n1C	none
c1ccc(-c2csc(Nc3cccnc3)n2)nc1	D3 antag inconclusive, D1 antagonist -31
Cc1ccc(CS(=O)(=O)Cc2ccc(C(=O)NCc3cccnc3)o2)cc1	D1 antagonist -32.7
CCOc1cc(/C=N/NC(=O)c2cccc([N+](=O)[O-])c2)ccc1OS(=O)(=O)c1ccccc1	D3 antag -61
COc1ccc(OCCC(=O)OCC(=O)NCCc2ccccc2)cc1	none
O=C(CCCCCn1c(=O)[nH]c2ccccc2c1=O)NCCCN1CCN(c2ccccc2F)CC1	D3 antag inconclusive, D1 antagonist -91
COc1cc2sc3ccc(-c4ccc(CN5CCOCC5)cc4)cc3c(=O)c2cc1OC	BCR signal inh inconclusive, DRD3 agonist 117.8 (no result: D1 ag, D1 antagonist, D1 PAM)
Cc1cc(Cl)ccc1OC(C)C(=O)NCCCn1ccnc1 (stereo not given)	D1 antagonist -35
O=C(NC1CCN(Cc2ccc3ccccc3c2)CC1)c1ccccc1	D3 antag -74
NC(N)=Nc1nc(C2COc3ccccc3O2)cs1 (stereo not given)	D1 antagonist -31
CNc1nc(-c2ccc([N+](=O)[O-])cc2)cs1	none
COc1ccc(Cl)cc1C(=O)OCC(=O)NC1CCCC(C)C1C (stereo not given)	none
CC(=O)[C@@]1(O)CC[C@H]2[C@@H]3C=C(Cl)C4=CC(=O)CC[C@]4(C)[C@H]3CC[C@@]21C	none (no result: D1 ag, D3 antag, BCR signal inh, D1 antagonist, D1 PAM)
OC(COc1ccc(Cl)cc1)CN1CCN(c2ccccn2)CC1 (stereo not given)	none (no result: D1 ag, BCR signal inh, D1 antagonist, D1 PAM)
CC(C)(C)n1nnnc1C(c1cccnc1)N1CCN(c2ccccn2)CC1 (stereo not given)	D1 ag 30.9, D1 antagonist -60.4
Cc1ccn2c(CN(C)CCn3nc(C)cc3C)c(C(=O)N3CCCCCC3)nc2c1	D1 antagonist -35.9
CC(C)(c1ccc(O)cc1)c1ccc(O)c(C(=O)O)c1	none (no result: D1 ag, BCR signal inh, D1 antagonist, D1 PAM)
COC(=O)c1cc(=O)n(Cc2ccco2)c(=Nc2ccc(F)cc2)s1	BCR signal inh inconclusive, D1 antagonist -35.0
CCN(CCCNC(=O)c1nn(-c2ccc(OC)cc2)c(=O)c2c1c1ccccc1n2C)c1cccc(C)c1	none (no result: D3 antag, BCR signal inh)
Cc1ccc(C(=O)Nc2ccccc2C(=O)O)cc1S(=O)(=O)Nc1ccc(Br)cc1	DRD3 agonist 34 (no result: D1 ag, BCR signal inh, D1 antagonist, D1 PAM)
O=[N+]([O-])c1ccccc1/C=N/N1CCN(Cc2ccccc2)CC1	D3 antag -67
COc1ccc(NC(=S)NCCc2c[nH]c3ccc(OC)cc23)c(OC)c1	none
COc1ccc(C)cc1NC(=O)CN1CCN(C/C=C/c2ccccc2)CC1	D1 ag 38, D3 antag -70, BCR signal inh inconclusive
CCN(C[C@H]1N[C@@](CC)(C(=O)OC)[C@H]2C(=O)N(Cc3ccccc3)C(=O)[C@@H]12)C(=O)c1ccc(C)cc1	DRD3 agonist 55.2 (no result: D1 ag, D1 antagonist, D1 PAM)
Cc1ccccc1CCNC(=O)c1ccc2c(c1)nc1n2CCC(C)C1 (stereo not given)	none (no result: D3 antag, BCR signal inh)
COc1ccc(OC)c(NC(=O)CCN2CCN(c3ccccc3F)CC2)c1	D1 antagonist -38, DRD3 agonist 64
Clc1ccc(CN2CCCCCC2)cc1	none
Clc1cccc(OCCCCN2CCCCC2)c1	D3 antag inconclusive
CCOc1ccc(NC(=O)c2ccc(NC(=S)NC3CCCCC3)cc2)cc1	D3 antag -68, BCR signal inh inconclusive
Clc1ccc(CN2CCC(c3ccccc3)CC2)cc1	D3 antag -131

Screens: PubChem, National Center for Advancing Translational Sciences (NCATS)
